Measured values from PubChem BioAssay AID1159580 (chemical genetic matrix, 2015).
“And” between values parts separate entries of the source, which are not always exact repeats. Equal entries are not always repeated. Among all 5,500 compounds or so, about 2,000 (36%) were called active. About 18% were inconclusive and are not listed. Cut-off read from the data, not from the text of the source: active = normalized growth mostly below about 0.91 (no sharp cut-off); inconclusive = no clear call, values can overlap the other calls; inactive = mostly above about 0.92. The list shows a part of the results.

Experiment: chemical genetic growth profiling, strain panel (AID 1159580);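 note: tested at 20 µM; growth read once vehicle control cultures reached saturation at 30 °C; 1 = growth at the plate median or of vehicle wells; lower values mean less growth of the strain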
Details: S. cerevisiae deletion strains, growth OD

Measured: normalized growth

COC(=O)[C@@H]1OC(=O)C2OC23[C@@]1(C)CCC1[C@]2(C)C(C[C@@H](O)[C@]13C)C(C)(C)[C@H](OC(C)=O)C[C@@H]2OC(C)=O (stereo not given in full)
inactive: locus YAL021C, strain ccr4, hits give low values 1 | locus YAL026C, strain drs2, hits give low values 1.01 | locus YAL030W, strain snc1, hits give low values 1 | locus YBL061C, strain skt5, hits give low values 1 | locus YBR009C, strain hhf1, hits give low values 1.03 | locus YBR021W, strain FUR4, hits give low values 0.993 | locus YBR023C, strain chs3, hits give low values 0.997 | locus YBR171W, strain sec66, hits give low values 0.995 | locus YBR229C, strain ROT2, hits give low values 1.01 | locus YBR231C, strain swc5, hits give low values 1.01 | locus YBR279W, strain paf1, hits give low values 1 | locus YCL011C, strain gbp2, hits give low values 1.01 | locus YCL016C, strain dcc1, hits give low values 1 | locus YCL029C, strain bik1, hits give low values 1.01 | locus YCL069W, strain vba3, hits give low values 0.996 | locus YCR088W, strain abp1, hits give low values 0.991 | locus YDL005C, strain med2, hits give low values 0.987 | locus YDL035C, strain GPR1, hits give low values 1.05 | locus YDL040C, strain nat1, hits give low values 1 | locus YDL074C, strain BRE1, hits give low values 1.06 | locus YDL101C, strain DUN1, hits give low values 1.02 | locus YDL134C, strain PPH21, hits give low values 1.02 | locus YDL185W, strain tfp1, hits give low values 1.01 | locus YDL192W, strain arf1, hits give low values 1.01 | locus YDR001C, strain nth1, hits give low values 0.997 | locus YDR069C, strain doa4, hits give low values 1.01 | locus YDR101C, strain arx1, hits give low values 1.03 | locus YDR137W, strain rgp1, hits give low values 1.03 | locus YDR150W, strain NUM1, hits give low values 1.01 | locus YDR159W, strain sac3, hits give low values 0.985 | locus YDR162C, strain NBP2, hits give low values 1.03 | locus YDR195W, strain ref2 0.988 | locus YDR297W, strain sur2, hits give low values 0.989 | locus YDR318W, strain mcm21, hits give low values 0.995 | locus YDR334W, strain swr1, hits give low values 1 | locus YDR335W, strain msn5, hits give low values 1 | locus YDR388W, hits give low values 1.01 | locus YDR392W, strain spt3, hits give low values 1.01 | locus YDR502C, strain sam2, hits give low values 1 | locus YEL003W, strain gim4, hits give low values 1 | locus YEL037C, strain rad23, hits give low values 1 | locus YEL061C, strain CIN8 (second series), hits give low values 0.986 | locus YEL061C, strain CIN8, hits give low values 1.01 | locus YER015W, strain faa2, hits give low values 0.994 | locus YER016W, strain bim1, hits give low values 1 | locus YER110C, hits give low values 0.995 | locus YER111C, strain swi4, hits give low values 1 | locus YER155C, strain BEM2 (second series), hits give low values 1.01 | locus YER155C, strain BEM2, hits give low values 0.989 | locus YER167W, strain BCK2, hits give low values 1.02 | locus YFR010W, strain ubp6, hits give low values 1.02 | locus YGL078C, strain dbp3, hits give low values 1.01 | locus YGL086W, strain mad1, hits give low values 0.996 | locus YGL167C, strain pmr1, hits give low values 1 | locus YGL173C, strain kem1, hits give low values 1 | locus YGL227W, strain vid30, hits give low values 1.01 | locus YGL240W, strain doc1, hits give low values 1 | locus YGL248W, strain PDE1, hits give low values 1.01 | locus YGL253W, strain hxk2, hits give low values 1.01 | locus YGR135W, strain pre9, hits give low values 0.971 | locus YGR252W, strain gcn5, hits give low values 0.966 | locus YHR013C, strain ard1, hits give low values 0.989 | locus YHR027C, strain rpn1, hits give low values 1 | locus YHR030C, strain SLT2, hits give low values 0.998 | locus YHR079C, strain IRE1 (second series), hits give low values 1 | locus YHR079C, strain IRE1, hits give low values 1.01 | locus YHR094C, strain hxt1, hits give low values 1.01 | locus YHR129C, strain ARP1, hits give low values 0.999 | locus YHR142W, strain chs7, hits give low values 1 | locus YHR200W, strain rpn10, hits give low values 1.01 | locus YIL066C, strain RNR3, hits give low values 1.03 | locus YIL073C, strain SPO22, hits give low values 1.03 | locus YIL125W, strain kgd1, hits give low values 0.997 | locus YIR030C, strain dcg1, hits give low values 0.992 | locus YJL092W, strain hpr5, hits give low values 0.997 | locus YJL095W, strain BCK1 (second series), hits give low values 0.989 | locus YJL095W, strain BCK1, hits give low values 1 and 0.991 | locus YJL115W, strain asf1, hits give low values 0.995 | locus YJL129C, strain trk1, hits give low values 0.995 | locus YJL134W, strain LCB3, hits give low values 1.01 | locus YJL154C, strain vps35, hits give low values 1.01 | locus YJL164C, strain tpk1, hits give low values 1.02 | locus YJL166W, strain qcr8, hits give low values 1.01 | locus YJL168C, strain set2, hits give low values 0.998 | locus YJL187C, strain SWE1 (second series), hits give low values 1 | locus YJL187C, strain SWE1, hits give low values 1.01 | locus YJR066W, strain TOR1, hits give low values 0.913 | locus YKL009W, strain mrt4, hits give low values 0.998 | locus YKL068W, hits give low values 1 | locus YKL085W, strain MDH1 (second series), hits give low values 0.999 | locus YKL085W, strain MDH1, hits give low values 0.999 | locus YKL160W, strain elf1, hits give low values 1 | locus YKL190W, strain CNB1, hits give low values 1.01 | locus YKR001C, strain vps1, hits give low values 1.01 | locus YKR026C, strain gcn3, hits give low values 0.993 | locus YKR091W, strain srl3, hits give low values 0.999 | locus YLL001W, strain dnm1, hits give low values 1.01 | locus YLL026W, hits give low values 0.998 | locus YLL041C, strain sdh2, hits give low values 0.995 | locus YLR027C, strain aat2, hits give low values 1.01 | locus YLR039C, strain RIC1, hits give low values 1.12 | locus YLR058C, strain SHM2, hits give low values 1.02 | locus YLR102C, strain apc9, hits give low values 1 | locus YLR113W, strain HOG1, hits give low values 1.08 | locus YLR221C, strain rsa3, hits give low values 0.999 | locus YLR258W, strain gsy2, hits give low values 1.01 | locus YLR262C, strain YPT6 (second series), hits give low values 0.997 | locus YLR268W, strain sec22, hits give low values 1.02 | locus YLR320W, strain mms22, hits give low values 1 | locus YLR330W, strain CHS5, hits give low values 1.01 | locus YLR342W, strain FKS1, hits give low values 1 | locus YLR357W, strain rsc2, hits give low values 0.969 | locus YLR370C, strain arc18, hits give low values 1.01 | locus YLR371W, strain rom2, hits give low values 0.988 | locus YLR384C, strain iki3, hits give low values 0.988 | locus YLR418C, strain cdc73, hits give low values 0.972 | locus YML016C, strain PPZ1, hits give low values 1.01 | locus YML032C, strain rad52, hits give low values 1.01 | locus YML120C, strain ndi1, hits give low values 0.994 | locus YML124C, strain tub3, hits give low values 0.987 | locus YMR058W, strain fet3, hits give low values 1.01 | locus YMR078C, strain ctf18, hits give low values 1 | locus YMR125W, strain sto1, hits give low values 0.987 | locus YMR129W, hits give low values 0.996 | locus YMR205C, strain PFK2, hits give low values 1.01 | locus YMR223W, strain ubp8, hits give low values 0.985 | locus YMR231W, strain pep5, hits give low values 0.994 | locus YMR307W, strain GAS1, hits give low values 0.996 | locus YNL067W, strain RPL9B, hits give low values 1.01 | locus YNL071W, strain lat1, hits give low values 0.997 | locus YNL183C, strain NPR1, hits give low values 0.95 | locus YNL209W, strain ssb2, hits give low values 1.01 | locus YNL233W, strain BNI4, hits give low values 1.01 | locus YNL248C, strain rpa49, hits give low values 0.997 | locus YNL250W, strain rad50, hits give low values 1 | locus YNL271C, strain bni1, hits give low values 1.01 | locus YNL298W, strain CLA4, hits give low values 1.01 | locus YNL307C, strain MCK1, hits give low values 1.01 | locus YNL322C, strain KRE1 (second series), hits give low values 0.998 | locus YNL322C, strain KRE1, hits give low values 1.02 | locus YNR049C, strain mso1, hits give low values 0.988 | locus YNR052C, strain pop2, hits give low values 0.996 | locus YOL012C, strain htz1 0.946 | locus YOL147C, strain pex11, hits give low values 0.998 | locus YOR001W, strain rrp6, hits give low values 1.03 | locus YOR061W, strain CKA2, hits give low values 1.02 | locus YOR069W, strain VPS5, hits give low values 1.01 | locus YOR070C, strain gyp1, hits give low values 1 | locus YOR080W, strain dia2, hits give low values 1.01 | locus YOR083W, strain WHI5, hits give low values 1 | locus YOR106W, strain vam3, hits give low values 1.02 | locus YOR136W, strain idh2, hits give low values 0.989 | locus YOR144C, strain elg1, hits give low values 1.01 | locus YOR184W, strain ser1, hits give low values 1.01 | locus YOR231W, strain MKK1, hits give low values 1.01 | locus YOR265W, strain rbl2, hits give low values 0.983 | locus YOR270C, strain vph1, hits give low values 1.02 | locus YOR290C, strain snf2, hits give low values 1 | locus YOR316C, strain cot1, hits give low values 1 | locus YPL051W, strain arl3, hits give low values 1.01 | locus YPL055C, strain LGE1, hits give low values 1.03 | locus YPL078C, strain atp4, hits give low values 1.01 | locus YPL106C, strain sse1, hits give low values 0.999 | locus YPL240C, strain hsp82, hits give low values 1 | locus YPL256C, strain CLN2, hits give low values 1.01 | locus YPR119W, strain clb2, hits give low values 1 | locus YPR141C, strain kar3, hits give low values 1 | locus YPR163C, strain tif3, hits give low values 1.01 | locus YPR167C, strain met16, hits give low values 1 | strain wtn01, hits give low values 1
